# “And” between values parts separate entries of the source, which are not always exact repeats. Equal values may be shown once. Results filed as inconclusive are left out. A call without a number means that no potency is given here. More than one record can exist for a structure, and the calls need not agree. The source made the active and inactive calls. Calls follow the shape of the dose curve; as a rule, active = well fitted cell-killing curve with a large enough effect in the repeat runs; inconclusive = weak or mixed curves; inactive = no such curve, though single readings can be large or run the other way.
# Experiment: qHTS assay for identifying genotoxic compounds that show differential cytotoxicity against isogenic chicken DT40 cell lines with known DNA damage response pathways - Rad54/Ku70 mutant cell line (AID 743015); also: nearly all actives have a fitted effect of over 60% in size
# Conditions: DT40 Rad54/Ku70 mutant viability, CellTiter-Glo, 40 h; series mostly up to 66.8 µM
# From the text: National Center for Advancing Translational Sciences [NCATS]
# NIH Chemical Genomics Center [NCGC]
# U.S. Environmental Protection Agency [EPA]
# National Institutes of Environmental Health Sciences [NIEHS]
# National Toxicology Program [NTP]
# U.S. Food and Drug Administration [FDA]
# DNA repair pathways play a critical role in cellular homeostasis by repairing DNA damage induced by endogenous processes and xenobiotics. Isogenic chicken DT40 cell lines deficient in different DNA repair pathways can be used to identify genotoxic compounds and aid in characterizing the nature of the DNA damage induced. Two DNA repair-deficient cell lines with disrupted genes, Rad54/Ku70 or Rev3, were used to screen the Tox21 10K compound library. Possible genotoxicity was based on the presence of a significant increase in cytotoxicity in one or more of the DNA repair-deficient cell lines compared to that observed in the parental DNA repair-proficient cell line. CellTiter Glo viability assay (Promega, Madison, WI) was used to measure cell viability in these cells after compound treatment. This assay includes the data from the Rad54/Ku70 mutant cell line.
# Tox21 Assay Protocol Summary:
# 300 DT40 mutant cells in 5 uL/well were dispensed into white, solid-bottom 1536-well plates using a Multidrop Combi (ThermoFisher Scientific, Waltham, MA) dispenser. After the assay plates were incubated at 37 C/5% CO2 for approximately 0.5 hour, 23 nL of compounds dissolved in DMSO, positive controls or DMSO only was transferred into the assay plate by a pintool work station (Kalypsys, San Diego, CA). The assay plates were incubated at 37 C/5% CO2 for 40 hours. After 5 uL per well of CellTiter-Glo reagent was added into each well of the assay plates, the plates were incubated for 30 min at room temperature and the luminescence intensity of the plates was measured using a ViewLux (PerkinElmer, Shelton, CT) plate reader.
# Potency is read from the fitted curve at half-maximal effect.
row,Compound,Potency
1,O=C1OC2(c3ccccc31)c1cc(Br)c(O)c(Br)c1Oc1c2cc(Br)c(O)c1Br,inactive
2,COc1ccc2cc(S(=O)(=O)N[C@H](CC(=O)N[C@H](Cc3ccc(CN4[C@H](C)CCC[C@@H]4C)cc3)C(=O)N(C)C(C)C)c3ccc4c(c3)OCO4)ccc2c1,5.16 µM (active)
3,CN1CCc2cccc3c2[C@H]1Cc1ccc(O)c(O)c1-3,16.8 µM (active) and 12.3 µM (active) and 8.1 µM (active)
4,COc1ccc(OC(F)(F)F)cc1CN[C@H]1CCCN[C@H]1c1ccccc1,27.3 µM (active)
5,O=C1NC(=O)C(c2ccccc2)(c2ccccc2)N1,inactive
6,O=C1O[C@H]([C@@H](O)CO)C(O)=C1O,inactive and 48.6 µM (active)
7,CCc1nc(N)nc(N)c1-c1ccc(Cl)cc1,1.5 µM (active) and 392 nM (active) and 217 nM (active)
8,CN(C)C(=S)SC(=S)N(C)C,750 nM (active) and 789 nM (active) and 96.9 nM (active)
9,CN1CCC[C@H]1c1cccnc1,inactive
10,CS(=O)(=O)OCCCCOS(C)(=O)=O,inactive
11,Oc1ccccc1,inactive
12,C=C1CC[C@H](O)C/C1=C\C=C1/CCC[C@]2(C)[C@@H]([C@H](C)CCCC(C)C)CC[C@@H]12,13.3 µM (active) and 15.2 µM (active)
13,NS(=O)(=O)O,inactive
14,O=C(O)c1ccccc1,inactive
15,NC1CCCCC1,61.5 µM (active) and inactive
16,O=C1NS(=O)(=O)c2ccccc21,inactive
17,Nc1ccc(S(N)(=O)=O)cc1,inactive and 61.4 µM (active)
18,CC(=O)CCC(=O)O,inactive
19,Cn1c(=O)c2c(ncn2C)n(C)c1=O,inactive and 49.2 µM (active)
20,Cc1ncc([N+](=O)[O-])n1C,inactive

row,Compound,Potency
1,CCCCCCCCCCCCCCCC[N+](C)(C)Cc1ccccc1,668 nM (active) and 891 nM (active) and 1.39 µM (active)
2,CCCCC1(COC(=O)CCC(=O)O)C(=O)N(c2ccccc2)N(c2ccccc2)C1=O,inactive
3,COc1ccc(CN(CCN(C)C)c2ccccn2)cc1,inactive
4,O=C(O)CC(O)C(=O)O (stereo not given),inactive
5,NS(=O)(=O)c1cc2c(cc1Cl)NCNS2(=O)=O,inactive
6,CCCCCCCC(=O)OCC(COC(=O)CCCCCCC)OC(=O)CCCCCCC,inactive
7,NC(=O)c1cccnc1,inactive
8,Cc1cn([C@H]2C=C[C@@H](CO)O2)c(=O)[nH]c1=O,inactive
9,CCN(Cc1c(F)cccc1Cl)c1c([N+](=O)[O-])cc(C(F)(F)F)cc1[N+](=O)[O-],24.3 µM (active)
10,Cc1ccc(S(=O)(=O)O)cc1,inactive
11,CCCc1cc(=O)[nH]c(=S)[nH]1,inactive and 54.5 µM (active)
12,CCCCNC(=O)NS(=O)(=O)c1ccc(C)cc1,inactive
13,O=CC(=O)c1ccccc1,inactive
14,O=C1c2c(O)cccc2Cc2cccc(O)c21,inactive
15,CN(C)C(=O)Nc1ccc(Cl)c(Cl)c1,inactive
16,CCCCOC(=O)c1ccc(O)cc1,inactive and 61.1 µM (active)
17,NC(CO)(CO)CO,inactive
18,C[C@](N)(Cc1ccc(O)c(O)c1)C(=O)O,inactive and 60.9 µM (active)
19,OC[C@H]1O[C@H](O[C@]2(CCl)O[C@H](CCl)[C@@H](O)[C@@H]2O)[C@H](O)[C@@H](O)[C@H]1Cl,inactive
20,Cc1cc(=O)oc2cc(O)ccc12,inactive
